Data taken from PubChem BioAssay (Tox21).
Values without a mark were called inactive. Records with an inconclusive call do not appear. Entries that show only a call come without a potency. Activity calls are given as the source filed them. Unless noted, the call rests on the fitted dose curve; in most records, active means well fitted curve in the direction sought with a large enough effect in the repeat runs; inconclusive means weak or mixed curves; inactive means no such curve, though single readings can be large; an effect the other way counts as inactive or inconclusive.

Key:
[1] = qHTS assay to identify small molecule antagonists of the sonic hedgehog signaling (Shh) pathway (AID 1259369; calls by dose curve; further: nearly all actives have a fitted effect of over 45% in size)
Outline: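 Antagonist mode: compound added to 3T3 Gli1-Luc cells followed by conditioned-medium stimulation, 24 h at 37 C, 5% CO2. Inhibition taken as loss of Gli1-driven luciferase luminescence.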

[2] = target: Estrogen receptor beta (Homo sapiens) (UniProt Q92731); test: qHTS assay to identify small molecule agonists of the estrogen receptor beta (ER-beta) signaling pathway (AID 1259377; active means well fitted activation curve with a large enough effect in the signal ratio in the repeat runs, not every such curve was filed as active; the % refers to the signal ratio)
Estrogen receptor beta (Homo sapiens), sequence (Q92731 whole entry, looked up): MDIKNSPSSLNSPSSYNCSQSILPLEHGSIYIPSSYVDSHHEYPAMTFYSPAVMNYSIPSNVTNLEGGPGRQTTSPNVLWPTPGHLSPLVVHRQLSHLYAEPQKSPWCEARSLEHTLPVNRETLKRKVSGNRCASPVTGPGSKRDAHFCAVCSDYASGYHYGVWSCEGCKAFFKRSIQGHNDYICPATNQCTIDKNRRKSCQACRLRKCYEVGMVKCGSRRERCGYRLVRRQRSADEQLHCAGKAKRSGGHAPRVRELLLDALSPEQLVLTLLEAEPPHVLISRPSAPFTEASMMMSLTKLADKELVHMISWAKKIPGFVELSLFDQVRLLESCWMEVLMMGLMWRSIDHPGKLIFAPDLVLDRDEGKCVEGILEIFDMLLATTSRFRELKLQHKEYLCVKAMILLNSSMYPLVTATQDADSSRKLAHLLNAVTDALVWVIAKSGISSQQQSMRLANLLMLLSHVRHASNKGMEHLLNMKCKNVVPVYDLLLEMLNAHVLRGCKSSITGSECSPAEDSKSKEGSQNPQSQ
Outline: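 Ratiometric beta-lactamase FRET read-out came after 2 h substrate loading at room temperature. It followed 16 h compound treatment at 37C of GripTite HEK293T cells carrying a UAS-bla reporter, plated in 2% charcoal-stripped FBS medium.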

[3] = target: Estrogen receptor beta (Homo sapiens) (UniProt Q92731); test: qHTS assay to identify small molecule antagonists of the estrogen receptor beta (ER-beta) signaling pathway (AID 1259378; active means well fitted inhibition curve with a large enough effect in the signal ratio in the repeat runs, not every such curve was filed as active; the % refers to the signal ratio)
Outline: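 Antagonist mode: compounds added to beta-lactamase reporter HEK293T ER-beta-UAS cells stimulated with E2 (1nM final), 16 hr at 37C. LiveBLAzer B/G FRET substrate, 2 hours room temperature, fluorescence read-out.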

[4] = qHTS assay to identify small molecule agonists of the androgen receptor (AR) signaling pathway in the presence of an antagonist - cell viability counter screen (AID 1259379); further: nearly all actives have a fitted effect of over 25% in size; further: potency means the concentration at half of the fitted maximal effect
Outline: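 Cytotoxicity counter-screen run in the same wells as the nilutamide-challenged (3.0 µM final) AR agonist assay in MDA-kb2 cells. Compounds tested at 15 concentrations for 16 h, 37 °C without CO2; CellTiter-Fluor fluorescence read.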

[5] = target: Androgen receptor (Homo sapiens) (UniProt P10275); test: qHTS assay to identify small molecule agonists of the androgen receptor (AR) signaling pathway in the presence of an antagonist (AID 1259381; calls by dose curve; further: nearly all actives have a fitted effect of over 15% in size)
Androgen receptor (Homo sapiens), sequence (P10275 whole entry, looked up): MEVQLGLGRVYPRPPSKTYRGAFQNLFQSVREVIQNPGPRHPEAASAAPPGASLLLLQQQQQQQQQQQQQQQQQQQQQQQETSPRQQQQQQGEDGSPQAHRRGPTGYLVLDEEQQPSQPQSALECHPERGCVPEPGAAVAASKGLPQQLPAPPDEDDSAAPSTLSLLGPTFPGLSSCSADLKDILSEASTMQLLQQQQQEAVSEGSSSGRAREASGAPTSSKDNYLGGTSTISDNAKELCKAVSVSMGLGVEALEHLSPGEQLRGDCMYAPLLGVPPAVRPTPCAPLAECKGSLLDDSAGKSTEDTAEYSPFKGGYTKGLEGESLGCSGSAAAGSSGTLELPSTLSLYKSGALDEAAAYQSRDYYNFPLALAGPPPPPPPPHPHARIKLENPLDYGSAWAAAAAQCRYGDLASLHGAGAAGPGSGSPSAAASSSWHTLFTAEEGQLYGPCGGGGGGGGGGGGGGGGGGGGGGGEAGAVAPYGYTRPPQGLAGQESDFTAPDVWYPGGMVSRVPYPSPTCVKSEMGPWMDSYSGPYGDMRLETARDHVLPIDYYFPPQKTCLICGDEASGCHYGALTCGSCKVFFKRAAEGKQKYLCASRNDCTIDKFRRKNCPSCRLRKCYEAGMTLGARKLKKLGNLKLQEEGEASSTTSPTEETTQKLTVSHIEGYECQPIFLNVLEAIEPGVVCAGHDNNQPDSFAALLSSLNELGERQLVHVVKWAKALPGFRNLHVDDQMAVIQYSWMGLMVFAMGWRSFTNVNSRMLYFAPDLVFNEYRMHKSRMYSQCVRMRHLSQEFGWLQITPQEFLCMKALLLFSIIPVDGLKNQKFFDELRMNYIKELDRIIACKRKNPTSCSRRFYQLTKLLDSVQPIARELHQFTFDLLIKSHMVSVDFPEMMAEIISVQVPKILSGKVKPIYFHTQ
Outline: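 Agonist-mode confirmation run against 3.0 uM final nilutamide: compounds titrated at 15 concentrations onto MDA-kb2 MMTV-luciferase reporter cells. Luminescence measured with ONE-Glo following 16 hr incubation, 37C, 0% CO2.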

[6] = qHTS assay to identify small molecule antagonists of the estrogen receptor beta (ER-beta) signaling pathway - cell viability counter screen (AID 1259382);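 further: HEK293T cells carrying ER-beta-UAS-bla reporter stimulated with estradiol; series mostly up to about 92 µM; nearly all actives have a fitted effect of over 55% in size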
Outline: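 Cytotoxicity was measured in the same wells by CellTiter-Glo luminescence after 30 min at room temperature. Cells were ER-beta-bla HEK293T in charcoal-stripped serum, given compound together with 1 nM E2 and incubated 16 h at 37C.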

[7] = qHTS assay to identify small molecule agonists or antagonists of the thyroid stimulating hormone receptor (TSHR) signaling pathway - wild type cell line counter screen (AID 1259384; calls by dose curve)
Outline: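 Counter screen in untransfected Hek293: compounds (15-point titration, triplicate) plus phosphodiesterase inhibitor Ro20-1724 added after 18 h plating; 30 min RT. Intracellular cAMP via competitive d2/cryptate immunoassay, 1 h incubation.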

[8] = target: Thyrotropin receptor (Homo sapiens) (UniProt P16473); test: qHTS assay to identify small molecule antagonists of the thyroid stimulating hormone receptor (TSHR) signaling pathway (AID 1259385; calls by dose curve; further: nearly all actives have a fitted effect of over 20% in size; further: potency means the concentration at half of the fitted maximal effect)
Thyrotropin receptor (Homo sapiens), sequence (P16473 whole entry, looked up): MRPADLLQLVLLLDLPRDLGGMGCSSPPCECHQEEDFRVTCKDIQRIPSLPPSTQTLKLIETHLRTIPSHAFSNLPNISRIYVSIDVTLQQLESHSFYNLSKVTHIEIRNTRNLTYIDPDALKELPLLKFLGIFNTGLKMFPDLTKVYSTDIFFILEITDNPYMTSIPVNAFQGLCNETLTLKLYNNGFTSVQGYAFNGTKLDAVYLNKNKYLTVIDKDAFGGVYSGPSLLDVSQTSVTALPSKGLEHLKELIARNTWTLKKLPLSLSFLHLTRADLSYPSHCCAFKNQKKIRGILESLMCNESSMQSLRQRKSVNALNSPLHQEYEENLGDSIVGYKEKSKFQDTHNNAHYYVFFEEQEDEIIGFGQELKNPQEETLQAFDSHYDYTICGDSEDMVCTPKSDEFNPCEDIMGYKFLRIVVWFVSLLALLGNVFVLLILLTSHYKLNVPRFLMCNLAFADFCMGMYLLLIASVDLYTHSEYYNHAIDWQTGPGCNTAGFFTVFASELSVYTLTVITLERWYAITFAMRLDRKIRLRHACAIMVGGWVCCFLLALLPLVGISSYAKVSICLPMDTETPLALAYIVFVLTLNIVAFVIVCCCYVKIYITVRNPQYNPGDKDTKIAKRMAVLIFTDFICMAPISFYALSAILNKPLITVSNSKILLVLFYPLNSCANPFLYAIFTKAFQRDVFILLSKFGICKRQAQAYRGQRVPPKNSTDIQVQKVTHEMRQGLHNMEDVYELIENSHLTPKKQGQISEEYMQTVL
Outline: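 Antagonist mode: compound-treated TSHR-expressing HEK293 cells were stimulated with 1.5 ng/mL TSH (final) in presence of Ro20-1724 for 30 min at RT. HTRF cAMP detection after 1 h; each compound tested at 15 concentrations, triplicate.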

[9] = qHTS assay to identify small molecule agonists of the estrogen receptor alpha (ER-alpha) signaling pathway in the presence of an antagonist - cell viability counter screen (AID 1259386); further: nearly all actives have a fitted effect of over 30% in size; further: potency means the concentration at half of the fitted maximal effect
Outline: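 Compounds tested at 15 concentrations for 22 h at 37C alongside 10.0nM (final) ICI-182,780 antagonist, in VM7Luc4E2 cells grown in phenol red-free, charcoal-stripped medium. Viability read by CellTiter-Fluor fluorescence after 1 h reagent incubation.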

[10] = target: Progesterone receptor (Homo sapiens) (UniProt P06401); test: qHTS assay to identify small molecule agonists of the progesterone receptor (PR) signaling pathway (AID 1346784; calls by dose curve; further: nearly all actives have a fitted effect of over 30% in size)
Progesterone receptor (Homo sapiens), sequence (P06401 whole entry, looked up): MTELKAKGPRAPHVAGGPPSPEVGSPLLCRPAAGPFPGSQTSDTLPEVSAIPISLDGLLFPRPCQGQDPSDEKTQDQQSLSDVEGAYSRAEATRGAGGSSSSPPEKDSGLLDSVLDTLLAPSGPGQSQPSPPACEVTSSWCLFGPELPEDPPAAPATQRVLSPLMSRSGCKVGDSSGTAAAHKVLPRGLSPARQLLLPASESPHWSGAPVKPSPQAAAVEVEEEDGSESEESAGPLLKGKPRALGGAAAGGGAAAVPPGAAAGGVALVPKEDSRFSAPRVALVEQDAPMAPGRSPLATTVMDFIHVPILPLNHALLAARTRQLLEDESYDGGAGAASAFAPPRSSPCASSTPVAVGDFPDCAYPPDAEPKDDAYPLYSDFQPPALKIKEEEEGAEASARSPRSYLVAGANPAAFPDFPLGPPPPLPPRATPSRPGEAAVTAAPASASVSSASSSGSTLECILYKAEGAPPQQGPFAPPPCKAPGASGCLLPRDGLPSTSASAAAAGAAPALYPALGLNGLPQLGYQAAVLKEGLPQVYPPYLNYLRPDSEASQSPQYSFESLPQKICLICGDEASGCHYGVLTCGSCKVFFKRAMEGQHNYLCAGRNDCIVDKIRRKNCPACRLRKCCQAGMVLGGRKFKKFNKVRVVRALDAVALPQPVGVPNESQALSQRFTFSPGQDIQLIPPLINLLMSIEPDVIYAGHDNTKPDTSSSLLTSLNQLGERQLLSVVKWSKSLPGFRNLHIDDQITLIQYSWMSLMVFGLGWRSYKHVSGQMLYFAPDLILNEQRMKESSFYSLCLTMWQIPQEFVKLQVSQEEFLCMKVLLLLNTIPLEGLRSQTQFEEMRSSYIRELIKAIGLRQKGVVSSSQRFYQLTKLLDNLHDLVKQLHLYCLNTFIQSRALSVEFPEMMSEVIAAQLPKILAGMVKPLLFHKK
Outline: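 Agonist qHTS: compounds pinned onto 3,000 PR-UAS-bla HEK 293T cells per well in charcoal-stripped serum medium, 16hr at 37C, then beta-lactamase activity measured by LiveBLAzer FRET fluorescence after 2 hours at room temperature.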

[11] = target: Progesterone receptor (Homo sapiens) (UniProt P06401); test: qHTS assay to identify small molecule antagonists of the progesterone receptor (PR) signaling pathway (AID 1346795; active means well fitted inhibition curve with a large enough effect in the signal ratio in the repeat runs, not every such curve was filed as active; the % refers to the signal ratio; further: potency means the concentration at half of the fitted maximal effect)
Outline: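 Antagonist mode with agonist R5020 at 1 nM final and 16 hr incubation at 37C. Reporter was beta-lactamase driven by UAS in HEK293T (PR-UAS-bla), 2% charcoal-stripped serum; signal from LiveBLAzer FRET substrate, 2 hr at room temperature.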

[12] = qHTS assay to identify small molecule antagonists of the progesterone receptor (PR) signaling pathway - cell viability counter screen (AID 1346798); further: series mostly up to about 92 µM; nearly all actives have a fitted effect of over 50% in size
Outline: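 Cytotoxicity read as CellTiter-Glo luminescence (30 min, room temperature) in the same wells as the beta-lactamase readout. HEK293T PR-UAS-bla cells in charcoal-stripped 2% FBS received compound and R5020, then 16 h at 37C, 5% CO2.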

[13] = qHTS assay to identify small molecule agonists of the progesterone receptor (PR) signaling pathway - cell viability counter screen (AID 1346799; calls by dose curve; further: nearly all actives have a fitted effect of over 45% in size)
Outline: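 Cytotoxicity measured by CellTiter-Glo luminescence (30 min, RT) in the same wells as the PR beta-lactamase agonist read. Those HEK293T cells had 16 h compound treatment at 37 C in 2% charcoal-stripped FBS medium.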

[14] = qHTS assay to identify small molecule antagonists of the TGF-beta/Smad signaling pathway - cell viability counter screen (AID 1346824); further: nearly all actives have a fitted effect of over 50% in size
Outline: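 Cytotoxicity counter-screen run in the same wells as the beta-lactamase Smad reporter read: CellTiter-Glo luminescence after 30 min at room temperature. HEK 293T SBE-bla cells had 5 hr compound exposure at 37 C with TGF-beta1 (0.25 ng/mL stock).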

[15] = qHTS assay to identify small molecule agonists of the TGF-beta/Smad signaling pathway - cell viability counter screen (AID 1346829); further: top concentration of the series differs between compounds; nearly all actives have a fitted effect of over 45% in size
Outline: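 Same-well cytotoxicity: CellTiter-Glo added after the 2 hr room-temperature beta-lactamase substrate step, luminescence measured 30 min later; cells had 5 hr of compound at 37 C.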

[16] = qHTS assay to identify small molecule agonists of the TGF-beta/Smad signaling pathway (AID 1346859; active means well fitted activation curve with a large enough effect in the signal ratio in the repeat runs, not every such curve was filed as active; the % refers to the signal ratio; further: series mostly up to about 77 µM)
Outline: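 Fluorescence (ex 405 nm; em 460 and 530 nm) was read 2 h after LiveBLAzer FRET substrate at RT. The preceding compound treatment of overnight-plated SBE-bla HEK293T cells lasted 5 h at 37 C.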

[17] = target: Thyrotropin-releasing hormone receptor (Homo sapiens) (UniProt P34981); test: qHTS assay to identify small molecule antagonists of the thyrotropin-releasing hormone receptor (TRHR) signaling pathway (AID 1346877; active means well fitted inhibition curve with a large enough effect in the repeat runs, not every such curve was filed as active; further: series mostly up to about 51 µM)
Thyrotropin-releasing hormone receptor (Homo sapiens), sequence (P34981 whole entry, looked up): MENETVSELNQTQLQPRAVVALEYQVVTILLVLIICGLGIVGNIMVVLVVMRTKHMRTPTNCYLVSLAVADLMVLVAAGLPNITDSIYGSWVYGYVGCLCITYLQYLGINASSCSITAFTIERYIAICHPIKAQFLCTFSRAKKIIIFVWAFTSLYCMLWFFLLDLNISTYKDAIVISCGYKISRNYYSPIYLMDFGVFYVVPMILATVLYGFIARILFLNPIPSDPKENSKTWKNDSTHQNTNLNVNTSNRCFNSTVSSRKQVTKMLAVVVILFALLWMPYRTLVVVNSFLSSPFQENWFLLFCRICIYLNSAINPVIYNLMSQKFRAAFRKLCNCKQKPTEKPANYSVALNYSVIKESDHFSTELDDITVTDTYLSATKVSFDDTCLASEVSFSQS
Outline: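 Antagonist mode: after a 5 min room-temperature compound exposure, cells were stimulated with 1 nM (final) TRH. Dye-loaded TRHR-HEK293 cells were used, and calcium-dependent fluorescence was followed for 3 min, with 15-point titrations run in triplicate.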

[18] = target: Thyrotropin-releasing hormone receptor (Homo sapiens) (UniProt P34981); test: qHTS assay to identify small molecule agonists of the thyrotropin-releasing hormone receptor (TRHR) signaling pathway (AID 1346891; calls by dose curve; further: series mostly up to about 58 µM)
Outline: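 Agonist-mode intracellular calcium readout: kinetic fluorescence over 3 min at 1 s intervals after compound addition to TRHR-HEK293 cells (18 h seeded, 2 h dye-loaded at 37 C). Fifteen concentrations, triplicates.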

[19] = qHTS assay to identify small molecule agonists of the estrogen receptor beta (ER-beta) signaling pathway - cell viability counter screen (AID 1259380); further: nearly all actives have a fitted effect of over 30% in size
Outline: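 Cell viability counter screen: CellTiter-Glo luminescence (30 min, room temperature) measured in the same wells as the beta-lactamase readout, after 16 hr compound exposure at 37C of ER-beta-bla HEK293T cells in 2% charcoal-stripped FBS medium.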

[20] = target: Estrogen receptor (Homo sapiens) (UniProt P03372); test: qHTS assay to identify small molecule agonists of the estrogen receptor alpha (ER-alpha) signaling pathway in the presence of an antagonist (AID 1259383; calls by dose curve; further: top concentration of the series differs between compounds; nearly all actives have a fitted effect of over 15% in size)
Estrogen receptor (Homo sapiens), sequence (P03372 whole entry, looked up): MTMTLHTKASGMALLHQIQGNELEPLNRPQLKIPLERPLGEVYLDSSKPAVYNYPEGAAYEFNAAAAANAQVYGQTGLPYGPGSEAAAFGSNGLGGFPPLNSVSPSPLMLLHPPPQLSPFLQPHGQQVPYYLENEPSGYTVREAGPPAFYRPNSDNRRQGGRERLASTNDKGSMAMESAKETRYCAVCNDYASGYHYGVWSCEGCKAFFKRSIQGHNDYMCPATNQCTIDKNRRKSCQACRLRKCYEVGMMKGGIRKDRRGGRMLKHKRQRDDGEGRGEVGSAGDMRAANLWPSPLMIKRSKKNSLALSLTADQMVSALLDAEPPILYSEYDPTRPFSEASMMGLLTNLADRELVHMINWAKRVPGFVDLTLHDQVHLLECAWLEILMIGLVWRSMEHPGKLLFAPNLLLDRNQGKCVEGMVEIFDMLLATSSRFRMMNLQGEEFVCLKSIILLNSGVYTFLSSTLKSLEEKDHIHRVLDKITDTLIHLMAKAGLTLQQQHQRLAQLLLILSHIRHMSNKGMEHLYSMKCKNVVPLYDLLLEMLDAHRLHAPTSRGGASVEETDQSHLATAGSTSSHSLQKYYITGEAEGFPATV
Outline: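 Agonist-mode confirmation run in the presence of 10.0nM (final) ICI-182,780 antagonist. The reporter was ERE-driven luciferase in VM7Luc4E2 cells, grown in charcoal-stripped serum. Cells were exposed to 15-concentration compound series for 22hr, then ONE-Glo luminescence was read.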

Row | Structure (SMILES) | Potency [1] | outcome [2] | Potency [3] | Potency [4] | Potency [5] | Potency [6] | Potency [7] | Potency [8] | Potency [9] | Potency [10] | Potency [11] | Potency [12] | Potency [13] | Potency [14] | outcome [15] | outcome [16] | outcome [17] | outcome [18] | Potency [19] | Potency [20]
1 | CNC(=O)Oc1c(C(C)(C)C)cc(C)cc1C(C)(C)C | inactive | inactive | inactive | inactive | inactive | inactive | inactive | inactive | inactive | inactive | inactive | inactive | inactive | inactive | inactive | inactive | inactive | inactive |  | 
2 | CC(C)(C)NCC(O)c1cc(Cl)c(N)c(Cl)c1 (stereo unspecified) | inactive | inactive | inactive | inactive | inactive | inactive |  | inactive | 21.1 µM (active) | inactive | inactive | inactive | inactive | inactive | inactive | inactive |  |  | inactive | 
3 | Cc1cnc[nH]1 | inactive | inactive | inactive | inactive | inactive |  | inactive | inactive | inactive | inactive | inactive | inactive | inactive | inactive | inactive |  | inactive | inactive | inactive | 
4 | CCOP(=S)(OCC)Oc1ncn(-c2ccccc2)n1 | inactive | inactive | inactive | inactive | inactive | inactive | inactive | inactive | inactive | inactive |  | inactive | inactive | inactive | inactive | inactive | inactive | inactive |  | inactive
5 | NC(=S)C(N)=S | inactive | inactive | inactive | inactive |  | inactive |  |  | inactive | inactive |  |  |  | inactive | inactive | inactive |  |  | inactive | inactive
6 | O=C1OC(c2ccc(O)c(S(=O)(=O)O)c2)(c2ccc(O)c(S(=O)(=O)O)c2)c2c(Br)c(Br)c(Br)c(Br)c21 | inactive | inactive | inactive | inactive |  | inactive | inactive | inactive | inactive | inactive | inactive | inactive | inactive | inactive | inactive | inactive |  |  | inactive | inactive
7 | CC(Cl)(Cl)[N+](=O)[O-] | inactive | inactive | inactive | inactive | inactive | inactive | inactive | inactive | inactive | inactive |  | inactive | inactive | inactive | inactive | inactive | inactive | inactive |  | inactive
8 | CCOP(=S)(OCC)SCSc1ccc(Cl)cc1 | inactive | inactive | inactive | inactive |  |  | inactive | 30.6 µM (active) | inactive | inactive | 4.86 µM (active) | inactive | inactive | inactive | inactive | inactive | inactive | inactive | inactive | inactive
9 | CN1CCN(C(=O)O[C@H]2c3nccnc3C(=O)N2c2ccc(Cl)cn2)CC1 | inactive | inactive | inactive | inactive |  | inactive | inactive | inactive | inactive | inactive | inactive | inactive | inactive | inactive | inactive | inactive | inactive | inactive | inactive | 
10 | O=C1OC(=O)C2C1C1(Cl)C(Cl)=C(Cl)C2(Cl)C1(Cl)Cl (stereo unspecified) | inactive | inactive | inactive | inactive |  | inactive | inactive | inactive | inactive | inactive | inactive | inactive | inactive | inactive | inactive | inactive | inactive | inactive |  | inactive
11 | CCCCCCI | inactive | inactive | inactive | inactive | inactive | inactive |  |  | inactive | inactive | inactive | inactive |  | inactive | inactive | inactive |  |  | inactive | inactive
12 | CCOC(=O)N(C)C(=O)CSP(=S)(OCC)OCC | inactive | inactive | inactive | inactive |  | inactive |  |  | inactive | inactive | inactive | inactive | inactive | inactive | inactive | inactive |  |  | inactive | 
13 | CC1CN1P(=O)(N1CC1C)N1CC1C (stereo unspecified) | inactive | inactive | inactive | inactive |  | inactive |  |  | inactive | inactive | inactive | inactive |  | inactive | inactive | inactive | inactive | inactive | inactive | inactive
14 | CC(C)COP(=O)(OCC(C)C)OCC(C)C | inactive | inactive | inactive | inactive |  | inactive | inactive | inactive | inactive | inactive | inactive | inactive | inactive | inactive | inactive | inactive | inactive | inactive | inactive | 
15 | O=[N+]([O-])c1cc(Cl)c(Cl)c(Cl)c1 | inactive | inactive | inactive | 54 µM (active) |  | inactive | inactive | inactive | inactive | inactive | inactive | inactive | inactive | inactive | inactive | inactive | inactive | inactive | inactive | inactive
16 | COc1cc(OC)nc(NC(=O)NS(=O)(=O)c2ncccc2C(=O)N(C)C)n1 | inactive | inactive | inactive | inactive |  | inactive | inactive | inactive | inactive | inactive | inactive | inactive | inactive | inactive | inactive | inactive | inactive | inactive | inactive | inactive
